Test results published in PubChem BioAssay (Tox21).
Records with an inconclusive call do not appear. Where a call stands in place of a potency, no number is given. Activity calls are given as the source filed them. Calls follow the shape of the dose curve; as a rule, active = well fitted cell-killing curve with a large enough effect in the repeat runs; inconclusive = weak or mixed curves; inactive = no such curve, though single readings can be large or run the other way.

Experiment: qHTS assay to identify small molecule antagonists of the androgen receptor (AR) signaling pathway - cell viability counter screen (AID 743033; also: nearly all actives have a fitted effect of over 45% in size)
Details: AR-bla HEK293 viability, CellTiter-Glo luminescence, 16 h; series mostly up to 58.5 µM
From the text: National Center for Advancing Translational Sciences [NCATS]
NIH Chemical Genomics Center [NCGC]
U.S. Environmental Protection Agency [EPA]
National Institutes of Environmental Health Sciences [NIEHS]
National Toxicology Program [NTP]
U.S. Food and Drug Administration [FDA]
Androgen receptor (AR), a nuclear hormone receptor, plays a critical role in AR-dependent prostate cancer and other androgen related diseases. Endocrine disrupting chemicals (EDCs) and their interactions with steroid hormone receptors like AR may cause disruption of normal endocrine function as well as interfere with metabolic homeostasis, reproduction, developmental and behavioral functions. To identify the compounds that inhibit AR signaling, GeneBLAzer AR-UAS-bla-GripTite cell line (Invitrogen, Carlsbad, CA, USA) containing a beta-lactamase reporter gene under control of an Upstream Activator Sequence (UAS) stably integrated into HEK293 cells was used to screen the Tox21 10K compound library. The cytotoxicity of the Tox21 compound library against the AR-bla cell line was tested in parallel by measuring the cell viability using CellTiter-Glo assay in the same wells.
Tox21 Assay Protocol Summary:
AR-bla cells were dispensed at 2,000 cells/5 uL of assay medium per well into black wall/clear-bottom 1536-well plates using a Multidrop Combi (ThermoFisher Scientific, Waltham, MA) dispenser. After the assay plates were incubated at a 37C and 5% CO2 for 4 hr, 23 nL of compounds dissolved in DMSO, positive controls or DMSO only was transferred to the assay plate by a Pintool station (Kalypsys, San Diego, CA), followed by addition of 1 uL of agonist (R1881) in culture medium using a Bioraptr Flying Reagent Dispenser (FRD) workstation (Beckman Coulter, Indianapolis, IN, USA). The plates were incubated at a 37C and 5% CO2 for 16 h. After 1 uL of LiveBLAzerTM B/G FRET substrate was added using a Bioraptr FRD, the plates were incubated at room temperature for 2 h and fluorescence intensity was measured by an Envision plate reader (PerkinElmer, Shelton, CT). For cell viability readout that measures cytotoxicity, 4 ul/well of CellTiter-Glo reagent was added into the assay plates using a Bioraptr FRD. After 30 min incubation at room temperature, the luminescence intensity in the plates was measured using a ViewLux (PerkinElmer) plate reader.
Potency is read from the fitted curve at half-maximal effect.

Which Potency does the source give for COc1ccc(C2NC(=S)N3C(c4ccc(OC)c(OC)c4)NC(=S)N23)cc1OC (stereo not given) here?
The Potency was 0.239 µM (active).

For CS(=O)(=O)NC(=O)CCC/C=C\C[C@H]1C(=O)C[C@@H](O)[C@@H]1/C=C/[C@H](O)COc1ccccc1, which Potency is on record?
The Potency was “inactive”.

Which Potency does the source give for COc1c(O[C@@H]2O[C@H](CO)[C@@H](O)[C@H](O)[C@H]2O)cc2c(c1OC)-c1ccc(SC)c(=O)cc1[C@@H](NC(C)=O)CC2 here?
Its Potency is “inactive”.

For CC(C)N1CCN(c2ccc(OC[C@H]3CO[C@](Cn4cncn4)(c4ccc(Cl)cc4Cl)O3)cc2)CC1, which Potency is on record?
The Potency was “inactive”.

Which Potency does the source give for CC1=C(C(=O)OCCN(Cc2ccccc2)c2ccccc2)C(c2cccc([N+](=O)[O-])c2)C(P2(=O)OCC(C)(C)CO2)=C(C)N1 (stereo not given) here?
The Potency was “inactive”.

For COC(=O)[C@H]1[C@H]2C[C@@H]3c4[nH]c5cc(OC)ccc5c4CCN3C[C@H]2C[C@H](OC)[C@@H]1OC, which Potency is on record?
The Potency was “inactive”.

For Cc1cc(C)c(NC(=O)C[C@H](CC(=O)O)c2cccc3ccccc23)c(C(=O)N2CCC3(CCCC3)CC2)c1, which Potency is on record?
Its Potency is “inactive”.

Which Potency does the source give for C[C@H](CSC(=O)c1ccccc1)C(=O)N1C[C@@H](Sc2ccccc2)C[C@H]1C(=O)O here?
The Potency was “inactive”.

Which Potency does the source give for CC#CCC(C)[C@H](O)/C=C/[C@@H]1[C@H]2C/C(=C/CCCC(=O)O)C[C@H]2C[C@H]1O (stereo not given in full) here?
The Potency was “inactive”.

With CC(C)CN(C[C@@H](O)[C@H](Cc1ccccc1)NC(=O)O[C@@H]1CCOC1)S(=O)(=O)c1ccc(N)cc1 as the compound, how does the Potency read?
The Potency was “inactive”.

Which Potency does the source give for CCCCC/C=C\CCC(=O)N[C@H]1[C@H](Oc2c3cc4cc2Oc2ccc(cc2Cl)[C@@H](O[C@@H]2O[C@H](CO)[C@@H](O)[C@H](O)[C@H]2NC(C)=O)[C@@H]2NC(=O)[C@H](NC(=O)[C@@H]4NC(=O)[C@H]4NC(=O)[C@@H](Cc5ccc(c(Cl)c5)O3)NC(=O)[C@H](N)c3ccc(O)c(c3)Oc3cc(O)cc4c3)c3ccc(O)c(c3)-c3c(O[C@H]4O[C@H](CO)[C@@H](O)[C@H](O)[C@@H]4O)cc(O)cc3[C@@H](C(=O)O)NC2=O)O[C@H](CO)[C@@H](O)[C@@H]1O here?
Its Potency is “inactive”.

With O=C1/C(=C\c2cccs2)CCC/C1=C\c1cccs1 as the compound, how does the Potency read?
The Potency was “inactive”.

For O=P(O)(O)OC[C@H]1O[C@](O)(COP(=O)(O)O)[C@@H](O)[C@@H]1O, which Potency is on record?
Its Potency is “inactive”.

Which Potency does the source give for CC1(C)S[C@@H]2[C@H](NC(=O)C(C(=O)Oc3ccc4c(c3)CCC4)c3ccccc3)C(=O)N2[C@H]1C(=O)O (stereo not given in full) here?
The Potency was “inactive”.

With COC(=O)[C@H]1[C@H]2C[C@@H]3c4[nH]c5cc(OC)ccc5c4CCN3C[C@H]2C[C@@H](OC(=O)/C=C/c2cc(OC)c(OC)c(OC)c2)[C@@H]1OC as the compound, how does the Potency read?
The Potency was “inactive”.

With CCCCC(C)(O)C/C=C/[C@H]1[C@H](O)CC(=O)[C@@H]1CCCCCCC(=O)OC (stereo not given in full) as the compound, how does the Potency read?
The Potency was “inactive”.

Which Potency does the source give for CCCCCCCCCCCCCCCCSCC(COC)COP(=O)([O-])OCC[N+](C)(C)C (stereo not given) here?
Its Potency is “inactive”.

Which Potency does the source give for COc1ccc2cc([C@H](C)CO)ccc2c1 here?
Its Potency is “inactive”.

Which Potency does the source give for CCOC(=O)[C@H](CS)NCCN[C@@H](CS)C(=O)OCC here?
Its Potency is “inactive”.

Which Potency does the source give for CS(=O)(=O)Nc1cc2occ(NC=O)c(=O)c2cc1Oc1ccccc1 here?
Its Potency is “inactive”.

Which Potency does the source give for COc1cc([C@@H]2c3cc4c(cc3C(O[C@@H]3O[C@@H]5CO[C@@H](C)O[C@H]5[C@H](O)[C@H]3O)C3COC(=O)[C@@H]32)OCO4)cc(OC)c1OP(=O)(O)O (stereo not given in full) here?
The Potency was “inactive”.

With O=C(O)CO.[NH2-].[NH2-].[Pt+2] as the compound, how does the Potency read?
The Potency was “inactive”.

Which Potency does the source give for CCOC(=O)[C@@H](N)CS here?
Its Potency is “inactive”.

For CO[C@H]1[C@@H](O)[C@H](N)[C@@H](O[C@H]2O[C@H]([C@H](C)N)CC[C@H]2N)[C@H](O)[C@@H]1N(C)C(=O)CN, which Potency is on record?
Its Potency is “inactive”.

Which Potency does the source give for CC(=O)N[C@@H]([C@@H](O)[C@H](O)[C@H](O)CO)[C@@H](O)CC(=O)C(=O)O here?
Its Potency is “inactive”.

Which Potency does the source give for NC(=O)Oc1ccc(Cc2ccccc2)cc1 here?
The Potency was “inactive”.

Which Potency does the source give for CCCCCCCCCCCCCCCCCCCCCCO here?
Its Potency is “inactive”.

Which Potency does the source give for C[C@H](/C=C/[C@H](C)C(C)(C)O)[C@H]1CC[C@H]2/C(=C/C=C3C[C@@H](O)C[C@H](O)C3)CCC[C@]12C here?
Its Potency is “inactive”.

With CCCCCCC(=O)O[C@H]1CC[C@H]2[C@@H]3CCc4cc(O)ccc4[C@H]3CC[C@]12C as the compound, how does the Potency read?
The Potency was “inactive”.

For CC1=C(/C=C/C(C)=C/C=C/C(C)=C/C=C/C=C(C)/C=C/C=C(C)/C=C/C2=C(C)C[C@@H](O)CC2(C)C)C(C)(C)C[C@H](O)C1, which Potency is on record?
The Potency was “inactive”.

For O=C(Nc1ccc(O)cc1)c1ccccc1O, which Potency is on record?
Its Potency is “inactive”.

For C[C@]12CCC(=O)C[C@@H]1CC[C@@H]1[C@@H]2CC[C@]2(C)C=CC[C@@H]12, which Potency is on record?
Its Potency is “inactive”.

Which Potency does the source give for Cc1ccc(/C(=C\CN2CCCC2)c2cccc(/C=C/C(=O)O)n2)cc1 here?
The Potency was “inactive”.

For CC1CCC(NC(=O)N(CCCl)N=O)CC1 (stereo not given), which Potency is on record?
Its Potency is “inactive”.

For O=C(NOC[C@H](O)CO)c1ccc(F)c(F)c1Nc1ccc(I)cc1F, which Potency is on record?
Its Potency is “inactive”.

With CCOC(=O)Nc1ccc2c(c1)N(C(=O)CN(C)C)c1ccccc1CC2 as the compound, how does the Potency read?
The Potency was “inactive”.

For C=CCCCCCCCCC(=O)OC, which Potency is on record?
The Potency was “inactive”.

With O=C(CCCN1CCC(C(=O)c2ccc(F)cc2)CC1)c1ccc(F)cc1 as the compound, how does the Potency read?
Its Potency is “inactive”.

Which Potency does the source give for CN(C)C=Nc1c(I)cc(I)c(CCC(=O)O)c1I here?
Its Potency is “inactive”.

For CNCC(O)c1ccc(OC(=O)C(C)(C)C)c(OC(=O)C(C)(C)C)c1 (stereo not given), which Potency is on record?
The Potency was “inactive”.
